Compound activity deposited in PubChem BioAssay by National Center for Advancing Translational Sciences (NCATS).
The list is not random: actives were taken first. Their share in the collection is about 2.5%.
Cruzain noTriton = inhibitors of Trypanosoma cruzi cruzain without detergent. purified cruzain, Z-FR-AMC fluorescence, no detergent. P25779. Potency, µM, for the others: max response, negative = inhibition, usual class: inhibitors. 2.3% of 200,000 active. AID 1476;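 note: plate controls were enzyme without inhibitor for no effect and buffer without enzyme for full effect; nearly all actives have a fitted effect of over 40% in size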
Target sequence (P25779 123-467 limits assumed): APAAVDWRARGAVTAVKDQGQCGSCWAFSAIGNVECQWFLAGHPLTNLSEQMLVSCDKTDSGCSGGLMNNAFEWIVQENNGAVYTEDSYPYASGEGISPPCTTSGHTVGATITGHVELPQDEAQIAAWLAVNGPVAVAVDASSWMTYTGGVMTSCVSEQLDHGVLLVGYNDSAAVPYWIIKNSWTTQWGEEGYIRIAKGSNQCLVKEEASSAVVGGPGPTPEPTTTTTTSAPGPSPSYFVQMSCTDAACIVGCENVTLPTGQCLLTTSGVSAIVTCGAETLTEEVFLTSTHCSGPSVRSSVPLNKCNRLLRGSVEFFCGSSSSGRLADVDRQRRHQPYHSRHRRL
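Purified cruzain at 1.5 nM, pre-incubated 15 min with compound at room temperature in 100 mM sodium acetate pH 5.5, 5 mM DTT, 0.00005% Triton X-100. Reaction started with 2 uM Z-FR-AMC; AMC fluorescence increase over 60 s gives rate.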
Cruzain inh Det = cruzain (T. cruzi) inhibition with detergent; purified cruzain, Z-FR-AMC fluorescence, 0.01% Triton; Potency, µM, for inactives: max response, negative = inhibition, actives largely listed as inhibitors; 0.43% of 200,000 active; AID 1478;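 note: plate controls were neutral wells for no effect and buffer without enzyme for full effect; nearly all actives have a fitted effect of over 40% in size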
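Cruzain (1.5 nM) preincubated 15 min at RT with compound in 100 mM sodium acetate pH 5.5, 5 mM DTT, 0.01% Triton X-100. Reaction started with 2 uM Z-FR-AMC; AMC fluorescence (ex 360/em 450 nm) change over 60 s gave rate.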
* marks the source's active call; other numbers are inactive results. Calls come from the whole dose curve; as a rule, active = well fitted curve in the direction sought with a large enough effect; inconclusive = small, poorly fitted or top-dose-only effect, or another doubt; inactive = no such curve, though single readings can be large; an effect the other way counts as inactive or inconclusive. Potency is the fitted concentration of half-maximal effect.

For O=P(O)(O)O[C@@H]1O[C@H](CO)[C@@H](O)[C@H](O)[C@@H]1O the results were Cruzain noTriton -2% and Cruzain inh Det 1%.
Cc1ccccc1-c1nc(SCC(=O)NCc2ccco2)c2c(=O)n(C)c(=O)n(C)c2n1 was read as Cruzain noTriton -15% and Cruzain inh Det 1%.
`O=[N+]([O-])c1ccc(N2CCN(S(=O)(=O)c3ccc4ccccc4c3)CC2)cc1NCC1CCCO1` (stereo unspecified) gave Cruzain noTriton 16µM* and Cruzain inh Det 1%.
For Cc1nc(NC(=O)c2ccccc2)sc1-c1csc(Nc2ccc(Cl)cc2)n1 the results were Cruzain noTriton 4µM* and Cruzain inh Det 7%.
CN1Cc2c(N3CCOCC3)nc(SCc3ccccc3)c(C#N)c2CC1(C)C was read as Cruzain noTriton -6% and Cruzain inh Det -5%.
`O=C(NCC(c1cccs1)S(=O)(=O)c1cccs1)c1cccc(F)c1` (stereo unspecified) gave Cruzain noTriton -15% and Cruzain inh Det -3%.
`COc1cc(N=C(N)N=C(N)N)c2ncccc2c1` gave Cruzain noTriton 0% and Cruzain inh Det -1%.
Screening O=C(N=Nc1c(O)[nH]c2ccc(Br)cc12)c1cc(-c2cccc3ccccc23)n[nH]1 returned Cruzain noTriton 10µM* and Cruzain inh Det -3%.
`COc1ccc(C)cc1NC(c1nnc(-c2ccccc2)o1)c1ccc(F)cc1Cl` (stereo unspecified) gave Cruzain noTriton inconclusive and Cruzain inh Det -6%.
Screening Cc1nc(NC(=O)c2ccc([N+](=O)[O-])cc2Cl)sc1C(=O)N(C)C returned Cruzain noTriton -14% and Cruzain inh Det 16µM*.
Screening O=C(Nc1cc(-c2nc3ccccc3s2)ccc1Cl)c1ccc2c(c1)OCO2 returned Cruzain noTriton inconclusive and Cruzain inh Det 5%.
`CCOc1ccc(C(=O)Nc2ccc3oc(-c4cccnc4)nc3c2)cc1` gave Cruzain noTriton -3% and Cruzain inh Det 0%.
Screening COc1cc2c(cc1NC(=O)C(C)Oc1ccccc1)oc1ccccc12 (stereo unspecified) returned Cruzain noTriton -14% and Cruzain inh Det -9%.
`COc1ccc(-c2nc(CS(=O)CC(=O)NCCc3ccccc3)c(C)o2)cc1OC` (stereo unspecified) gave Cruzain noTriton 8% and Cruzain inh Det -4%.
`O=C1NCCCc2c1oc1cc(Br)c(O)c(Br)c21` gave Cruzain noTriton -10% and Cruzain inh Det -1%.
For O=C(COc1cc(O)c2c(=O)cc(-c3ccccc3)oc2c1)c1ccccc1 the results were Cruzain noTriton inconclusive and Cruzain inh Det -2%.
Screening CC(C)C(NS(=O)(=O)c1cccs1)C(=O)NCCN1CCN(c2ccccc2)CC1 (stereo unspecified) returned Cruzain noTriton 25µM* and Cruzain inh Det 20µM*.
Cc1sc(NC(=S)NC(=O)c2ccc(C(C)(C)C)cc2)c(C#N)c1C was read as Cruzain noTriton 10µM* and Cruzain inh Det 1%.
CCc1ccc(C(=O)c2c(N)c(-c3nc(-c4ccc5c(c4)OCO5)cs3)c3ccccn23)cc1 was read as Cruzain noTriton 2.5µM* and Cruzain inh Det -2%.
`CCOC(=O)c1sc(NC(=O)CSc2nc3ccccc3s2)c(C(=O)OCC)c1C` gave Cruzain noTriton 20µM* and Cruzain inh Det -5%.
`O=C(NCc1cccc(F)c1)c1ccc(N2C(=O)Cn3c(cc4sccc43)C2=O)cc1` gave Cruzain noTriton 25µM* and Cruzain inh Det -7%.
`CCOc1ccc(-n2nc3ccc(NC(=O)c4ccc5c(c4)OCCO5)cc3n2)cc1` gave Cruzain noTriton 13µM* and Cruzain inh Det -3%.
`O=C(Nc1nc2c(s1)CCCC2)c1cc(-c2ccc3c(c2)OCO3)nc2ccccc12` gave Cruzain noTriton 5µM* and Cruzain inh Det -4%.
`CC(Sc1nc2c([nH]c3ccccc32)c(=O)n1-c1ccccc1)c1ccccc1` (stereo unspecified) gave Cruzain noTriton 7.9µM* and Cruzain inh Det -2%.
Screening COc1ccc(/C=C\C(=O)Nc2ccccc2C(=O)O)cc1OC returned Cruzain noTriton 0% and Cruzain inh Det -9%.
Cc1cccc(Nc2nc3ccccc3n3c(N)nnc23)c1 was read as Cruzain noTriton 2% and Cruzain inh Det -4%.
Screening COc1cc(OC)cc(C(=O)Nc2cccc(-c3cn4ccsc4n3)c2)c1 returned Cruzain noTriton -2% and Cruzain inh Det -4%.
`CCCn1c(=O)c2sccc2n2c(CCCC(=O)N3CCN(c4cccc(Cl)c4)CC3)nnc12` gave Cruzain noTriton 3% and Cruzain inh Det 0%.
Cc1ccc(C)n1N1C(=O)/C(=C\c2ccc(Cl)cc2)SC1=S was read as Cruzain noTriton inconclusive and Cruzain inh Det -6%.
`CC1(c2ccccc2)CC(C)(C)N2C(=O)C3(C(C#N)=C(N)Oc4cc(O)ccc43)c3cccc1c32` (stereo unspecified) gave Cruzain noTriton 12% and Cruzain inh Det -6%.
Cc1ccc(Nc2nc(-c3sc(NC(=O)c4ccc([N+](=O)[O-])cc4)nc3C)cs2)cc1 was read as Cruzain noTriton 7.9µM* and Cruzain inh Det 0%.
`Clc1ccc2[nH]c3c(NCCN4CCOCC4)ncnc3c2c1` gave Cruzain noTriton 16µM* and Cruzain inh Det 14µM*.
Screening N#C/C(=C\c1ccc(-c2ccccc2C(=O)O)o1)c1nc2ccccc2[nH]1 returned Cruzain noTriton -1% and Cruzain inh Det -1%.
CC(=O)c1c(C)n([O-])c2ccc(C)cc2[n+]1=O was read as Cruzain noTriton 1.6µM* and Cruzain inh Det 0%.
For CC(=O)Nc1ccc(S(=O)(=O)Nc2ccc(-c3cn4c(C)csc4n3)cc2)cc1 the results were Cruzain noTriton inconclusive and Cruzain inh Det -4%.
O=C(CNC(=O)C1CCCCC1)Nc1ccc(Cl)cc1 was read as Cruzain noTriton -2% and Cruzain inh Det 2%.
Screening Cn1nnc(C(O)CNCc2cccs2)n1 (stereo unspecified) returned Cruzain noTriton 3% and Cruzain inh Det 3%.
`CCN(CC)c1ccc(NC(=O)C2CCN(S(=O)(=O)c3ccc4c(c3)oc(=O)n4C)CC2)c(C)c1` gave Cruzain noTriton 1% and Cruzain inh Det -1%.
Screening Cc1ccc(-n2c(=O)c3sc4ccccc4c3n(C)c2=O)cc1F returned Cruzain noTriton 3% and Cruzain inh Det 0%.
`COc1ccc(-c2nc3cnc(N4CCOCC4)nc3n(-c3ccc(OC)cc3)c2=O)cc1` gave Cruzain noTriton inconclusive and Cruzain inh Det -13%.
`COc1cc(NS(=O)(=O)c2ccc3oc(=O)c4ncn(C)c4c3c2)cc(OC)c1` gave Cruzain noTriton inconclusive and Cruzain inh Det -4%.
For COc1ccc(-c2sc(NC(C)=O)nc2-c2ccccc2)cc1 the results were Cruzain noTriton 14% and Cruzain inh Det -10%.
Screening Cc1ccc(Cl)cc1Nc1nc2ccccc2c2nncn12 returned Cruzain noTriton 11% and Cruzain inh Det -3%.
`N#CCC(=N)N1CCN(c2cccc(Cl)c2)CC1` gave Cruzain noTriton 13µM* and Cruzain inh Det 0%.
